This excerpt belongs to a sample that is enriched for hits.
RMI FANCM FP = disruptors of RMI1/RMI2 association with MM2 peptide – biochemical, fluorescence polarization, human, primary screen; hit rate 0.58% among 70,000; RMI core complex (RMI1/RMI2) binding to FANCM MM2 peptide, human; RMI core complex with F-MM2 peptide; active compounds read low; FP signal (polarization) at 33 µM; in the data active = FP signal below about 40
Numbers without * were called inactive; ! = not active in a repeat.

SMILES	RMI FANCM FP
C=Cc1ccc(CSc2nccn3nc(-c4ccc(OC)cc4)cc23)cc1	70
N#Cc1c(N)c(C#N)c2c(c1-c1ccco1)Cc1ccccc1-2	12*
Cc1ccc2nc(NC(=O)CSc3nc4c([nH]c5ccccc54)c(=O)n3-c3ccc([N+](=O)[O-])cc3)sc2c1	45
CCCCCNC(=O)c1cn(-c2ccc(C)cc2)nn1	66
COc1ccc(Oc2ccc([N+](=O)[O-])cc2-c2nc(-c3ccccn3)no2)cc1	59
OCCN/N=C\c1cc(Cl)cc(Cl)c1O	40
COc1ccc(N/C=C(\C#N)c2nc(-c3ccc(Cl)cc3Cl)cs2)c([N+](=O)[O-])c1	58
COc1ccc(CC(=O)Nc2sc3c(c2-c2nc4ccccc4s2)CCN(C(C)C)C3)cc1	55
O=C(N/N=C\c1cc2ccccc2[nH]c1=O)c1ccc(Br)cc1	63
O=C(Nc1nnc(-c2cc(Cl)sc2Cl)o1)C1=COCCO1	67
Cc1cccc(NC(=O)NCCS(=O)(=O)c2c(C)n(Cc3ccc(F)cc3)c3ccccc23)c1	57
O=C1C(NS(=O)(=O)c2ccccc2)=CC(=NS(=O)(=O)c2ccc(F)cc2)c2ccccc21	58
O=C(COc1ccccc1)NCC1CCN(C2CCCC2)CC1	75
Cc1cc(O)c2c(c1)C(=O)c1cccc(O)c1C2=O	50
CC(=C\c1ccccc1)/C=C1/SC(=Nc2ccc(F)cc2)NC1=O	58
COCCN1CCCc2ccc(NS(=O)(=O)Cc3ccc(Cl)cc3)cc21	-27*
CCOC(=O)c1c(N)oc2c(-c3ccc(C)cc3)c3c(C(=O)OCC)c(N)oc3cc12	22*
CC(C)(C)c1ccc(C(=O)CSc2nnc3ccccn23)cc1	74
CCc1cc([N+](=O)[O-])cc(CC)c1NC(C)=O	51
O=C(NCC1CCN(Cc2cccs2)CC1)c1ccc(F)cc1	74
CC(C)(O)C#Cc1ccc(/C=N\OC(=O)c2ccc(Cl)cc2)cc1	48
CC1=NN(c2ccccc2)C(=O)/C1=C\c1cc(C)n(-c2ccccc2)c1C	83
O=C(c1ccc(Cl)cc1)c1ccc(OC(=O)N2CCOCC2)cc1	65
CCn1c(SCC(=O)c2ccc(OC)cc2)nc2c([nH]c3ccccc32)c1=O	105
COc1ccc(OC)c(C2c3cccn3CCN2C(=O)Nc2c(F)cccc2F)c1 (stereo unspecified)	54
SMILES	RMI FANCM FP
CC(=O)N1CCC(c2nnc(-c3ccc(F)cc3)o2)CC1	58
O=C1CNC(=S)N1Cc1ccco1	51
Cc1ccc(-c2nnc(NC(=O)/C=C/c3cccs3)o2)c(C)c1	72
CCCN1CCCc2cc(CCNS(=O)(=O)c3cccc(F)c3)ccc21	17*
CC1=C(C)CC2C(=O)N(c3ccc(O)cc3)C(=O)C2C1 (stereo unspecified)	59
Cc1cccc(NC(=S)N2CCN(c3ccc(F)cc3)CC2)c1C	61
Cc1[nH]c2ccccc2c1C(Nc1ccccn1)c1cccc([N+](=O)[O-])c1 (stereo unspecified)	25*!
O=C(c1ccccc1)c1ccc2c3c(cccc13)C(=O)N(c1ccc3c4c(cccc14)CC3)C2=O	18*
Cc1ccc(C(=O)NCCn2cc(SCC(=O)NCc3ccc4c(c3)OCO4)c3ccccc32)cc1	57
CC(=O)c1ccc(NC(=O)Cn2c(-c3cccnc3)nc3ccccc32)cc1	61
NC(=O)/C=C/c1ccco1	53
O=C(Nc1nc(-c2cc(Cl)sc2Cl)cs1)c1cccs1	61
CCC(C(=O)Nc1cc(-c2cccs2)nn1-c1nc(C)c(C)c(=O)[nH]1)c1ccccc1 (stereo unspecified)	61
O=C(Nc1ccc(F)c(C(F)(F)F)c1)C1CCN(c2ccc(-c3ccco3)nn2)CC1	68
COc1ccc(OC)c2[nH]c(=O)c(CCNC(=O)C3c4ccccc4Oc4ccccc43)cc12	58
CCN(CC)CCN(C(=O)c1ccc(S(=O)(=O)N(CC)c2ccccc2)cc1)c1nc2cc3c(cc2s1)OCCO3	40*
COc1ccccc1N=Cc1ccccc1OC(=O)c1ccccc1Br	58
C=CCn1c(N)c(S(=O)(=O)c2ccc(Cl)cc2)c2nc3ccccc3nc21	68
COC(=O)N1CCc2c(sc(NC(=O)c3ccco3)c2C(N)=O)C1	56
Cc1nnc2ccc(N3CCN(S(=O)(=O)/C=C/c4ccccc4)CC3)nn12	69
COc1ccc(-c2n[nH]c(=O)[nH]2)cc1	55
Cc1ccc(NCN2C(=O)c3ccccc3C2=O)nc1	56
CN1CCc2cc(C(CNC(=O)COc3ccccc3F)N3CCOCC3)ccc21 (stereo unspecified)	66
COc1ccc(F)cc1S(=O)(=O)N1CCN(c2ccc3nncn3n2)CC1	68
N#C/C(=C\c1ccc(Cl)c(Cl)c1)c1nc2ccccc2c(=O)[nH]1	62
SMILES	RMI FANCM FP
COc1ccc(OC)c2sc(NC(=O)Cc3ccc(F)cc3)nc12	55
COc1cc(S(=O)(=O)N2CCN(CCO)CC2)c(OC)cc1Cl	62
O=c1c(Cl)c2oc3ccccc3nc-2c2ccccc12	32*
Nc1c(C(=O)N2CCOCC2)sc(=S)n1-c1ccccc1F	64
COc1ccc(NS(=O)(=O)c2ccc(NC(C)=O)cc2)cc1	55
Cc1nc2sccn2c(=O)c1NC(=O)NC1CCCCC1	69
CCOC(=O)C1CCN(C(=O)Cc2csc(Nc3cccc(C(F)(F)F)c3)n2)CC1	67
CCOC(=O)N1CCN(C(=O)CSc2nnc(-c3c[nH]c4ccccc34)n2C)CC1	59
COc1cccc(/C=N\NC(=S)Nc2cc(C(F)(F)F)cc(C(F)(F)F)c2)c1O	67
CN1c2ccccc2C(=O)/C(=N/Nc2ccccc2Cl)S1(=O)=O	-6*
Cn1cccc1-c1cc(C(=O)N/N=C/c2cccc(Br)c2)[nH]n1	64
CCOC(=O)c1ccc(NC(=O)CC2SC(N)=NC2=O)cc1 (stereo unspecified)	62
O=C(Nc1nc(-c2cccs2)cs1)c1cc([N+](=O)[O-])ccc1Cl	61
CCOc1ccc(-c2noc(CS(=O)(=O)c3ccc(F)cc3)n2)cc1	68
CC(NC(=O)c1nnc2n(c1=O)CCN2c1ccccc1)c1ccccc1 (stereo unspecified)	56
O=C(Nc1nc(-c2cccs2)c(C(=O)C(F)(F)F)s1)c1cc(-c2ccccc2)nc2ccccc12	19*
Cc1cc(C)nc(NS(=O)(=O)c2ccc(NC(=O)c3nccnc3C(=O)O)cc2)n1	57
CC(C)c1cccc2sc(NC(=O)C3CCCN(S(C)(=O)=O)C3)nc12 (stereo unspecified)	64
Cc1cc(-c2ccccn2)c(-c2cc(Cl)cc(Cl)c2)[nH]1	32*
Cc1onc(-c2ccccc2Cl)c1C(=O)Nc1ccc2c(c1)COCO2	1*
Oc1c(Cl)cc(Cl)cc1/C=N\NC(=S)NC1CC2CCC1C2 (stereo unspecified)	11*
CSc1nccc(-c2ccc(Br)s2)n1	62
O=C(O)c1ncccc1Br	57
O=C(Nc1csc(-c2ccc(Oc3ccc(-c4nc(NC(=O)c5nc6ccccc6s5)cs4)cc3)cc2)n1)c1nc2ccccc2s1	31*
Clc1cccnn1	-3*
Cn1c(/C=C(\C#N)c2nc3ccccc3s2)ccc1-c1cccc(Cl)c1	15*
Cc1ccc(S(=O)(=O)N=C2C=CC(=NS(=O)(=O)c3ccc(C)cc3)C=C2)cc1	0*
Cn1cccc1C(CNC(=O)C(=O)Nc1ccc2c(c1)OCCO2)N1CCCC1 (stereo unspecified)	64
C=CCN1C(=O)C(C)(C)COc2cc(NC(=O)COc3ccc(Cl)cc3Cl)ccc21	57
O=C(CSc1nc2scc(-c3ccco3)c2c(=O)n1-c1ccccc1)c1ccc2c(c1)OCO2	89
